Rows were chosen to be rich in hits. Some 2.3% of all compounds tested hit in one or more screens of this group.
CHO-K1 Ca ag = M1 agonist counterscreen hit in parental CHO-K1 cells; Fluo-8 calcium fluorescence; scaled to maximal ATP response, vehicle zero; 360,000 tested, 0.48% active; activation, % at 3 µM; in the data active = activation above about 15%;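 also: untransfected CHO-K1 host cells lacking M1 receptor as counterscreen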
M1 ag = agonists of human M1 muscarinic receptor; CHO-K1 hM1, Fluo-8 calcium fluorescence, agonist mode; 0% DMSO, 100% acetylcholine EC100; activation, % at 3 µM; P11229; AID 588814; 360,000 tested, 0.33% active;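 active = activation above the run's mean compound activation plus 3 SD, cut at about 16% in these data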;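 also: peak over basal fluorescence ratio within a 140 s kinetic read after compound addition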
Target sequence (P11229 whole entry, looked up): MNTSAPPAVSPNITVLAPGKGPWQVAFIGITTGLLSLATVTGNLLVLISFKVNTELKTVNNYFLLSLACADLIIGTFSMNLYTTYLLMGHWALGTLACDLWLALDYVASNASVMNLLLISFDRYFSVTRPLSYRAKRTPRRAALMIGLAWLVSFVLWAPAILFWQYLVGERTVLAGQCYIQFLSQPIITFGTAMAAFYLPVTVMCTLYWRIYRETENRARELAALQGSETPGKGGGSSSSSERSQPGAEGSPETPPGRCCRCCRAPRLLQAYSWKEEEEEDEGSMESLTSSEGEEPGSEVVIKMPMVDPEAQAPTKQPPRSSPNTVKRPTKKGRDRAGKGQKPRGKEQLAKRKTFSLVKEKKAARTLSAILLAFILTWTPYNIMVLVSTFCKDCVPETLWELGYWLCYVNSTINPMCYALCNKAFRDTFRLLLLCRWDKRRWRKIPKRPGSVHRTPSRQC
M1 PAM parental = counter-screen for M1 PAMs: effect in parental CHO-K1 cells. ATP EC20, Fluo-8 calcium fluorescence; 0% at ATP EC20, 100% at ATP max. activation, % at 3 µM. 360,000 tested, 0.02% active;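 active = activation above the run cutoff, the mean activation of all test compounds plus 3 SD, cut at about 40% in these data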;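 also: peak over basal fluorescence ratio in a 140 s read after ATP addition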
M1 antag = antagonists of human M1 muscarinic receptor. AID 588852. inhibition, % at 3 µM. 360,000 tested, 1.3% active. P11229. CHO-K1 hM1, Fluo-8 calcium fluorescence, ACh EC80 antagonist;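 active = percent inhibition above its own plate's cutoff, namely the mean of that plate's compound wells plus 3 SD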;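 also: peak over basal fluorescence ratio during 140 s after agonist addition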
CHO-K1 Ca antag = counter-screen for M1 antagonists: effect in parental CHO-K1 cells; ATP-induced calcium, Fluo-8 fluorescence; inhibition, % at 3 µM; 360,000 tested, 0.6% active;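 active = inhibition above a per-plate cutoff, the plate's mean sample inhibition plus 3 SD, cut at about 24% in these data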
CHRM1 PAM = potentiates human M1 receptor response to acetylcholine. P11229. CHO-K1 hM1, Fluo-8 calcium fluorescence, ACh EC20; 0% = ACh EC20, 100% = maximal ACh. activation, % at 3 µM. 360,000 tested, 0.088% active. AID 588819; in the data active = activation above about 19%, passing the limit was not always enough
Each line names hits and unclear results; the compound was inactive in the other large screens.

CC1CC(C)CC(C)C(O)C(C#N)=CC=CCC(C2CCCC2C(=O)O)OC(=O)CC(O)C(C)C1 (stereo not drawn)	none
Cn1nnc(CC[N+](C)(C)C)n1	CHO-K1 Ca ag 15.3, M1 ag 72.6, M1 antag 77.0
CC(Cc1ccccc1)NCCC(=O)NC(C)Cc1ccccc1 (stereo not drawn)	none
Cc1ccc(C(O)(c2ccc(C)c(C)c2)C2CN3CCC2CC3)cc1C (stereo not drawn)	none
COc1ccc(CNCCc2ccc(Cl)cc2Cl)cc1	none
C[N+]12CCC(CC1)C(C(O)(c1cccc(Cl)c1)c1cccc(Cl)c1)C2 (stereo not drawn)	M1 antag 97.2
CCC(=O)[C@@H](C)[C@@H](O)[C@H](C)C[C@@H](C)C1OC(=O)C[C@@]2(O)CC=C(C)C(O2)C(C)=CCCC[C@H](O[C@H]2C[C@@H](OC(N)=O)[C@H](O)[C@@H](C)O2)C=C[C@H](C)C[C@H]1C (stereo partly drawn)	none (no result: M1 ag, M1 antag, CHRM1 PAM)
O=[N+]([O-])c1cccnc1N1CCCNCC1	M1 antag 47.6
CCOP(=O)(Nc1ccc2c(c1)C(=NNC(N)=S)c1ccccc1-2)OCC	none
O=C1NCN(c2ccccc2)C12CCN(C(c1ccccc1)c1nnnn1-c1ccc3c(c1)OCCO3)CC2 (stereo not drawn)	M1 ag 16.7
Nc1ccc2nonc2c1[N+](=O)[O-]	CHO-K1 Ca ag 16.6
CCn1ccnc1CN1CCCC(C(=O)c2cc(C)c(OC)c(C)c2)C1 (stereo not drawn)	M1 antag 37.6
CN1/C(=C\C=C2C(=O)NC(=S)NC2=O)C(C)(C)c2ccccc21	CHO-K1 Ca ag 53.5, M1 ag 63.3, M1 antag 27.2
CN(CCOc1ccc(C=C2C(=O)NC(=O)NC2=O)cc1)c1ccccn1	none
CC1C(=O)CC2(C(C)C)CC12 (stereo not drawn)	none
CC[N+]12CCC(CC1)C(C(O)(c1ccccc1)c1ccccc1)C2 (stereo not drawn)	M1 antag 97.6
O=P1(NCCCn2cc[n+](Cc3nc4ccccc4[nH]3)c2)C=C(c2ccccc2)OC(c2ccccc2)=C1	none
O=C1/C(=C/c2ccccc2Cl)N2CCC1CC2	none
O=C1NC(=O)C(=Cc2ccc(OCC(=O)N3CCOCC3)cc2)C(=O)N1	CHO-K1 Ca antag 29.1
S=P(NCCSCc1ccccc1)(N1CC1)N1CC1	none
CCCCn1nnnc1C(c1cccc2ccccc12)N1CCC2(CC1)C(=O)NCN2c1ccccc1 (stereo not drawn)	CHO-K1 Ca antag 30.1
O=c1[nH]c(O)c(C=Nc2ccc(Cl)c(C(F)(F)F)c2)c(=O)[nH]1	M1 antag 40.8
O=c1[nH]c(=S)n(C2CCCCC2)c(O)c1/C=N/N1CCOCC1	none
c1ccc2c(c1)[nH]c1cnccc12	CHO-K1 Ca antag 25.4
CCN(CC)C(=O)c1ccc(NC(=O)c2cccc(S(=O)(=O)N3CCN(Cc4ccccc4)CC3)c2)cc1	CHO-K1 Ca antag 29.3
CN(C)C1CCc2[nH]c3c(F)cc(F)cc3c2C1 (stereo not drawn)	M1 antag 34.6
Clc1ccc(CCNCc2ccncc2)c(Cl)c1	CHO-K1 Ca ag 16.2
COc1ccc(CN2CCN(c3ccccc3)CC2)c(C)c1C	none
N=c1sccn1Cc1ccccc1F	M1 ag 17.4
O=C1NC(=S)NC(=O)C1=Cc1cccc2cc3ccccc3cc12	none
CCOC(=O)[C@]12Cc3c(cc(OC)c(OC)c3OC)[C@H]1N(CCC(=O)OC)C(=O)c1ccccc12	none (no result: M1 ag, M1 antag, CHRM1 PAM)
Cc1c2ccncc2c(C)c2c1[nH]c1ccccc12	none

Screening data as filed in PubChem.
